Tb PYK inh – blocks Trypanosoma brucei pyruvate kinase. Q57TT1. Potency, µM (titrated, usually from 76.8 µM), actives largely listed as inhibitors. hit rate 0.12% among 410,000. TbPYK enzyme, Kinase-Glo Plus ATP luminescence, 45 min; note: nearly all actives have a fitted effect of over 50% in size
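ADP (130 uM final) triggers the TbPYK reaction after compound addition; incubation is 45 min at room temperature. Kinase-Glo Plus is then added and luminescence imaged. Normalized data are fitted to concentration-effect curves.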
FBPA Giardia inh – inhibitors of Giardia lamblia fructose-1,6-bisphosphate aldolase; A8B2U2; purified Giardia FBPA; Potency, µM (titrated, usually from 59.6 µM), usual class: inhibitors; hit rate 0.71% among 290,000; note: nearly all actives have a fitted effect of over 55% in size
Target sequence (A8B2U2 whole entry, looked up): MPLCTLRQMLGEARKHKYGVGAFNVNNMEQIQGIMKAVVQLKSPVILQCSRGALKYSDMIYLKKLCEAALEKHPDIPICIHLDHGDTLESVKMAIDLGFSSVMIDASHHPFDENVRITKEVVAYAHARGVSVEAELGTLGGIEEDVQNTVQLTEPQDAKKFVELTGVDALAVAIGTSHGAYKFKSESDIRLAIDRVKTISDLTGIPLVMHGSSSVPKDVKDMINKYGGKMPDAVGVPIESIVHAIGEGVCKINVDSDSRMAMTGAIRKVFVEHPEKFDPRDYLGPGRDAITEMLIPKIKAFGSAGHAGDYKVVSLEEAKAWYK
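40 nM FBPA preincubated 10 min at RT with compound (up to 57.5 uM final), then substrate plus GAPDH/TPI/NAD/arsenate coupling and diaphorase/resazurin added. Fluorescence read after 20 min at RT, 525/598 nm.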
LmPK inh – LmPK (Leishmania mexicana) enzyme inhibition. purified LmPK, Kinase-Glo ATP luminescence, 1 h. Potency, µM (series often up to 57.5 µM), hits mostly inhibitors. hit rate 0.37% among 290,000. AID 1721
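Purified LmPK (0.1 nM) with 0.5 mM PEP and 0.1 mM ADP in imidazole buffer pH 7.2 with MgCl2/KCl, 1 h at room temperature. ATP formed was read by luciferase luminescence and normalized to no-enzyme and uninhibited controls.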
RE007 growth inh – less growth of the S. pombe RE007 Vpr strain | S. pombe RE007 Vpr strain, BacTiter-Glo ATP luminescence, 24 h | Potency, µM (doses to about 92.2 µM), usual class: inhibitors | hit rate 0.21% among 360,000; active = well fitted falling curve with a large enough effect; inconclusive = small, poorly fitted or top-dose-only effect; inactive = no such curve, though single readings can be large or run the other way; note: nearly all actives have a fitted effect of over 50% in size
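Fission yeast strain RE007, carrying one chromosomally integrated HIV-1 vpr copy, was seeded at OD 0.01 in PMG+AL medium with 23 nL pinned compound. After 24 h at 30 °C and 99% humidity, viability was read by BacTiter-Glo luminescence.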
Shiga inhibitor – blocks Shiga toxin action in Vero cells. Vero cells, Shiga toxin protein synthesis inhibition reporter. hit rate 9.2% among 290,000. inhibition, % at 38.7 µM. AID 2315; in the data active = inhibition mostly above about 28%, no sharp cut-off; inactive = mostly below about 43%
Cycloheximide cs – counter-screen hit for Shiga toxin inhibitors, cycloheximide. cell reporter, cycloheximide protein synthesis inhibition counterscreen. max response, %. hit rate 12% among 300,000; in the data active = max response mostly above about 13%, no sharp cut-off; inactive = mostly below about 14%; note: read at 38.3 µM for the half of the compounds with a filed dose
Large screens that a line does not name were inactive. Many of the other results were omitted from the sample, so hits are more common in it than they were. Unless noted, calls come from the whole dose curve; as a rule, active = well fitted curve in the direction sought with a large enough effect; inconclusive = small, poorly fitted or top-dose-only effect, or another doubt; inactive = no such curve, though single readings can be large; an effect the other way counts as inactive or inconclusive.

Cc1ccc(CNC(=O)c2cc3c(s2)-c2ccccc2SC3)cc1	none (no result: FBPA Giardia inh, LmPK inh, RE007 growth inh, Shiga inhibitor, Cycloheximide cs)
Fc1ccc(NC(=S)N/N=C/c2ccc(F)c(F)c2)cc1	Cycloheximide cs 28.5
CCN(CC(=O)Nc1ccc2c(c1)OCCO2)C(=O)c1ccc(C)c(S(=O)(=O)N2CCOCC2)c1	none (no result: FBPA Giardia inh, LmPK inh, Shiga inhibitor, Cycloheximide cs)
CCCCOC(=O)Nc1ccc(N2CCCCC2)cc1	Cycloheximide cs 43
CCCCC(=O)Oc1ccc2oc(-c3ccc(OC)cc3)cc(=O)c2c1	none (no result: FBPA Giardia inh, LmPK inh, RE007 growth inh, Shiga inhibitor, Cycloheximide cs)
CCOc1ccc(C2=NNC(c3cccs3)=Nc3ccc(OC)cc32)cc1	Shiga inhibitor 85, Cycloheximide cs 35
CC(C)(C)OC(=O)N1CCC(c2c(C(=O)N3CCN(c4ccc(Cl)cc4)CC3)cnn2-c2ccc(F)cc2F)CC1	none (no result: FBPA Giardia inh, LmPK inh, RE007 growth inh, Shiga inhibitor, Cycloheximide cs)
Cc1ccc(NC(CC(=O)c2ccccc2)c2ccc(F)cc2)cc1 (stereo not drawn)	Shiga inhibitor 69, Cycloheximide cs 50
CCn1c(/C=C/c2ccccc2)nc2ccccc2c1=O	none
CC(=O)c1c(C)nc(Nc2nc3ccccc3s2)nc1C	Shiga inhibitor 98.1, Cycloheximide cs 68.0
COc1cc(OC)c(C2C=CC(=O)CC2)c(OC)c1 (stereo not drawn)	none (no result: FBPA Giardia inh, LmPK inh, Shiga inhibitor, Cycloheximide cs)
O=C(CCCOc1ccccc1)Nc1ccncc1	none
O=C(Nc1ccon1)c1ccc(Br)s1	Shiga inhibitor 57, Cycloheximide cs 25
CCCCN(C)C(=O)c1cc2c(s1)-c1ccccc1S(=O)(=O)C2	Cycloheximide cs 21
CCN1Cc2c(/C=C/c3ccccc3)nc3ccc(OC)cc3c2N(c2cccc(Cl)c2)C1	none (no result: RE007 growth inh)
O=C(NCC1OCCc2ccccc21)c1ccco1 (stereo not drawn)	Shiga inhibitor 34.2, Cycloheximide cs 19.5
Cc1ccc(NC(=S)c2ccc(N(C)C)cc2)cc1	Shiga inhibitor 78, Cycloheximide cs 53
CC1(C)OC(=O)C(=NNc2ccc(C(=O)O)cc2)C(=O)O1	none
CCCCOc1ccc(C(=O)NCc2ccccn2)cc1	Cycloheximide cs 21
Cc1cc(N2CCOCC2)nc2ccc(NC(=O)CCC(=O)N3CCN(c4cccc(C(F)(F)F)c4)CC3)cc12	Shiga inhibitor 67, Cycloheximide cs 28
Cc1nc(-c2noc(-c3cccc(Cl)c3)n2)c(C(F)(F)F)o1	none
Cc1ccc(C(=O)NN=Cc2ccc3c(c2)OCO3)cc1	none (no result: FBPA Giardia inh, LmPK inh, Shiga inhibitor, Cycloheximide cs)
COC(=O)NC(c1cccc(C)c1)[C@]1(C(C)=O)CCCC1=O (stereo partly drawn)	none (no result: Tb PYK inh, LmPK inh, RE007 growth inh, Shiga inhibitor, Cycloheximide cs)
CC(=O)Nc1ccc(NC(=O)c2ccc(NC(=O)c3ccccc3)cc2)cc1	none (no result: FBPA Giardia inh)
Cc1cc(C)nc(Nc2nc3ccccc3s2)n1	Shiga inhibitor 59.1, Cycloheximide cs 39.3
Cc1oncc1C(=O)N1CCCC(CO)(Cc2ccc(F)cc2F)C1 (stereo not drawn)	Cycloheximide cs 17
CCOc1ccc(C(=O)Cn2c(=O)n3nc(CCn4nc(C)cc4C)nc3c3cc(OC)c(OC)cc32)cc1	none (no result: FBPA Giardia inh, LmPK inh, RE007 growth inh, Shiga inhibitor, Cycloheximide cs)
COc1ccc(C2=NN(C(N)=S)C(c3ccco3)C2)cc1 (stereo not drawn)	Cycloheximide cs 20
Cc1ccc(C)c(-n2c(-c3cccnc3)n[nH]c2=S)c1	Tb PYK inh inconclusive, FBPA Giardia inh inconclusive
COc1ccc(CCNC(=O)c2ccccc2C(=O)NCCc2ccc(OC)cc2)cc1	none (no result: FBPA Giardia inh, LmPK inh, Shiga inhibitor, Cycloheximide cs)
CCc1nn(Cc2c(C)cc(C)cc2C)c(=O)c2cc3cc(C)ccc3n12	none (no result: FBPA Giardia inh, LmPK inh, RE007 growth inh, Shiga inhibitor, Cycloheximide cs)
CC(C)(C)C(=O)OCOP(=O)(OCOC(=O)C(C)(C)C)C(C)(Oc1ccc(O)cc1)P(=O)(OCOC(=O)C(C)(C)C)OCOC(=O)C(C)(C)C	none (no result: Tb PYK inh, LmPK inh, RE007 growth inh)
CCCCc1ccc(C(=O)O)nc1	FBPA Giardia inh 16µM (no result: LmPK inh, Shiga inhibitor, Cycloheximide cs)
CCC1Oc2nc(SC)nnc2-c2ccccc2N1C(=O)c1ccccc1 (stereo not drawn)	Cycloheximide cs 16
C(/C=C/c1ccccc1)=N/N1CCN(c2ccccc2)CC1	Cycloheximide cs 16
Cc1cccc(-n2c(C)c(C)c3c(N)ncnc32)c1	Cycloheximide cs 19
Fc1cccc2sc(N3CCCC3)nc12	Shiga inhibitor 89, Cycloheximide cs 43
CCN(CC)c1ccc(/C=N/NC(=O)CN2CCCc3ccccc32)cc1	none
CCOC(=O)c1ccc(N2C(=O)CC(N3CCN(Cc4ccccc4)CC3)C2=O)cc1 (stereo not drawn)	none

Source: PubChem BioAssay (National Center for Advancing Translational Sciences (NCATS))
